From paper PMC5913336, “True equilibrium measurement of transcription factor-DNA binding affinities using automated polarization microscopy” come the findings set out here.

The target in one experiment is T1, Br (Drosophila melanogaster, UniProt Q24206 697-775).
T1 sequence: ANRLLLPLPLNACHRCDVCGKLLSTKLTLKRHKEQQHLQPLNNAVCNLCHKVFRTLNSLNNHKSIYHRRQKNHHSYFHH
Description: FP; 33 mM phosphate pH 7.0, 90 mM NaCl, 0.01% Tween 20, 0.1 mM DTT, 0.5% agarose; room temperature. The settings on record: tags: N-GST (pGEX-6P-1, kept); dsDNA, one strand shown.
Turning to GGAAGTAGAAAAC, the binding signal is 40.3 Kd / Kd of best base at the position. The same measure, in the same setting: to GGAATTGGAAAAC belongs 438 Kd / Kd of best base at the position. Still for that read-out and setting: to GGAATTAGAAAAA belongs 1.22 Kd / Kd of best base at the position.

With GGGATTAGAAAAC, the binding signal is 1.54 Kd / Kd of best base at the position.

Regarding GGAATTAGACAAC, the binding signal was 3.07 Kd / Kd of best base at the position. Consider GGAATTCGAAAAC, for which the binding signal was > 1590 Kd / Kd of best base at the position. The same measure, in the same setting: to GGACTTAGAAAAC belongs 2.43 Kd / Kd of best base at the position.

For the next experiment, the target named is T2, Hb (Drosophila melanogaster, UniProt P05084 225-364).
T2 sequence: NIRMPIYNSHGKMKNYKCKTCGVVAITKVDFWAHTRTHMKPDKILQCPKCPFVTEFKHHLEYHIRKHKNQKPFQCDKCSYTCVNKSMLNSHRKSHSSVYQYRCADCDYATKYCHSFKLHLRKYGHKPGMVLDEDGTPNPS
The description is as above. The following applies: tags: N-GST (pGEX-6P-1, kept); dsDNA, one strand shown.
In the case of AGTTTTTAAGGC, the binding signal was 9.25 Kd / Kd of best base at the position. With AGTGTTTTAGGC, the binding signal was 6.19 Kd / Kd of best base at the position. Regarding AGTTTCTTAGGC, the binding signal is 9.31 Kd / Kd of best base at the position. For AGTTTTTTAGCC, the binding signal is 1.11 Kd / Kd of best base at the position. Same read-out and setting: under ACTTTTTTAGGC stands 1.03 Kd / Kd of best base at the position; under AGTTTTTTTGGC, 6.04 Kd / Kd of best base at the position. Same read-out and setting: to AGTTTTCTAGGC belongs 15 Kd / Kd of best base at the position. As to AGTTTTGTAGGC, the binding signal is 9.72 Kd / Kd of best base at the position. As for AGTTTTTTGGGC, the binding signal was 6.22 Kd / Kd of best base at the position. Same read-out and setting: under AGTTTTTTAAGC stands 1.31 Kd / Kd of best base at the position; under AGTTTTTTCGGC, 5.64 Kd / Kd of best base at the position; under AGTCTTTTAGGC, 8.66 Kd / Kd of best base at the position. As to AGTTTTTTAGGA, the binding signal was 1.46 Kd / Kd of best base at the position. With AATTTTTTAGGC, the binding signal was 1.04 Kd / Kd of best base at the position. Still for that read-out and setting: to AGTTTTATAGGC belongs 9.8 Kd / Kd of best base at the position; to AGTTATTTAGGC, 10.2 Kd / Kd of best base at the position; to CGTTTTTTAGGC, 1.23 Kd / Kd of best base at the position. As to AGTTGTTTAGGC, the binding signal is 9.25 Kd / Kd of best base at the position. Regarding AGTTTGTTAGGC, the binding signal was 11.9 Kd / Kd of best base at the position.

On to AGCTTTTTAGGC, for which the binding signal is 2.23 Kd / Kd of best base at the position. On the same count and under the same terms, to AGGTTTTTAGGC belongs 1.26 Kd / Kd of best base at the position; to ATTTTTTTAGGC, 1.03 Kd / Kd of best base at the position; to AGATTTTTAGGC, 3.22 Kd / Kd of best base at the position. The same measure, in the same setting: to GGTTTTTTAGGC belongs 1.46 Kd / Kd of best base at the position.

The sequence AGTTTTTTAGGC showed a Kd of roughly 12.5 nM. On to AGTTTTTTAGGT, for which the binding signal was 1.01 Kd / Kd of best base at the position. On the same count and under the same terms, to AGTTTTTGAGGC belongs 8.32 Kd / Kd of best base at the position. Same read-out and setting: to AGTTTTTTACGC belongs 1.61 Kd / Kd of best base at the position. Still for that read-out and setting: to AGTTTTTCAGGC belongs 10.3 Kd / Kd of best base at the position; to AGTTTATTAGGC, 11 Kd / Kd of best base at the position; to AGTTTTTTATGC, 1.04 Kd / Kd of best base at the position. On to AGTATTTTAGGC, for which the binding signal was 8.15 Kd / Kd of best base at the position.
